Test results from PubChem BioAssay (Tox21).
Inconclusive results are not listed. Calls of active or inactive are those of the source. Unless noted, the call rests on the fitted dose curve; in most records, active means well fitted curve in the direction sought with a large enough effect in the repeat runs; inconclusive means weak or mixed curves; inactive means no such curve, though single readings can be large; an effect the other way counts as inactive or inconclusive.

Columns and labels:
[1] = biological target: Retinoic acid receptor RXR-alpha (Homo sapiens) (UniProt P19793); assay: qHTS assay to identify small molecule agonists of the RXR signaling pathway (AID 1159527; calls by dose curve; further: nearly all actives have a fitted effect of over 35% in size)
In short: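 qHTS of the Tox21 10K library in GeneBLAzer RXR-alpha HEK 293T cells carrying a beta-lactamase reporter […]; 16 hr treatment, 9-cis retinoic acid as agonist control, FRET read-out.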

[2] = qHTS assay to identify small molecule agonists of the RXR signaling pathway - cell viability counter screen (AID 1159529); further: series mostly up to about 77 µM; nearly all actives have a fitted effect of over 50% in size
In short: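 Cell viability is measured by CellTiter-Glo luminescence, 30 min at room temperature, in wells already read for beta-lactamase. Engineered HEK 293T cells (RXR-alpha-UAS-bla) are dosed 16 hr at 37 C. Tetraoctyl ammonium bromide serves as positive control.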

[3] = qHTS assay to identify small molecule antagonists of the retinoid acid receptor (RAR) signaling pathway - cell viability counter screen (AID 1159551); further: nearly all actives have a fitted effect of over 35% in size
In short: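 C3RL4 cells were seeded overnight at 37 C, then treated with compounds plus 1 uM (final) retinol for 6 h at 37 C. Viability was read as ATP by CellTiter-Glo luminescence after 30 min at room temperature.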

[4] = qHTS assay to identify small molecule antagonists of the retinoic acid receptor (RAR) signaling pathway (AID 1159552; further: nearly all actives have a fitted effect of over 50% in size)
In short: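 Quantitative HTS in C3RL4 RARE-luciferase reporter cells. Compounds were added with 1 uM (final) retinol; luminescence was read after 6 hr.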

[5] = qHTS assay to identify small molecule agonists of the retinoic acid receptor (RAR) signaling pathway (AID 1159553)
In short: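 C3RL4 cells carrying a RARE luciferase reporter were plated overnight at 37 C, then exposed to compounds in DMSO for 6 hr at 37 C and 5% CO2. Luminescence was read 30 min after luciferase reagent addition at room temperature.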

[6] = qHTS assay to identify small molecule antagonists of the estrogen related receptor (ERR) signaling pathway - cell viability counter screen (AID 1224818);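 further: series mostly up to about 46 µM; viability measured after 17.5 h of compound exposure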
In short: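 ERR reporter cells plated 6 h at 37 C/5% CO2, then compounds in DMSO pin-transferred and incubated 17.5 h at 37 C. Viability read as CellTiter-Fluor fluorescence after 30 min at 37 C.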

[7] = qHTS assay to identify small molecule antagonists of the estrogen related receptor signaling pathway with the pleiotropic PPARgamma coactivator (PGC) cell viability counter screen (AID 1224822; further: series mostly up to about 46 µM)
In short: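 PGC/ERR cells were seeded at 2,000 cells/well, rested 6 h at 37 C/5% CO2, then given compounds in DMSO by pin tool and incubated 17.5 h at 37 C. Viability came from CellTiter-Fluor fluorescence after 30 min.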

[8] = qHTS assay to identify small molecule antagonists of the estrogen related receptor (ERR) signaling pathway from Tox21 library - cell viability counter screen (AID 1224834); further: nearly all actives have a fitted effect of over 30% in size
In short: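 ERR reporter cells were plated 6 h before compound addition, then exposed to test compounds in DMSO for 17.5 h at 37 C. Viability was read as CellTiter-Fluor fluorescence after a 30-minute incubation at 37 C.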

[9] = biological target: Luciferin 4-monooxygenase (Photinus pyralis) (UniProt P08659); assay: qHTS assay to identify small molecule inhibitors of firefly luciferase (AID 1224835); further: series mostly up to about 120 µM; nearly all actives have a fitted effect of over 25% in size
In short: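 Quantitative HTS format; KM concentrations of both substrates. Purified P. pyralis FLuc activity quantified from luminescence images.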

[10] = qHTS assay to identify small molecule agonists of the constitutive androstane receptor (CAR) signaling pathway - cell viability counter screen (AID 1224836); further: series mostly up to about 92 µM; nearly all actives have a fitted effect of over 45% in size
In short: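 Counter screen multiplexed with the CAR reporter readout: HepG2 cells co-transfected with hCAR and the CYP2B6-2.2kb construct receive a 15-concentration compound series and 0.75 uM PK11195 (final), then CellTiter-Fluor fluorescence is read after 23 h.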

[11] = qHTS assay to identify small molecule antagonists of the constitutive androstane receptor (CAR) signaling pathway - cell viability counter screen (AID 1224837); further: series mostly up to about 92 µM; nearly all actives have a fitted effect of over 45% in size
In short: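 HepG2 cells stably expressing hCAR and a CYP2B6-2.2kb reporter were plated and pre-incubated 4 hr at 37 C/5% CO2, then given compounds at 15 concentrations plus 50 nM CITCO (final). After 23 hr, viability was read by CellTiter-Fluor fluorescence.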

[12] = biological target: Nuclear receptor subfamily 1 group I member 3 (Homo sapiens) (UniProt Q14994); assay: qHTS assay to identify small molecule antagonists of the constitutive androstane receptor (CAR) signaling pathway (AID 1224838); further: nearly all actives have a fitted effect of over 40% in size
In short: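 HepG2 cells stably co-transfected with hCAR and a CYP2B6-2.2kb luciferase reporter were seeded 4 h before compound addition at 15 concentrations. Cells were stimulated with 50 nM CITCO (final) for 24 h at 37 C; luciferase luminescence was then read.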

[13] = biological target: Nuclear receptor subfamily 1 group I member 3 (Homo sapiens) (UniProt Q14994); assay: qHTS assay to identify small molecule agonists of the constitutive androstane receptor (CAR) signaling pathway (AID 1224839); further: series mostly up to about 92 µM; nearly all actives have a fitted effect of over 15% in size
In short: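 A 15-concentration quantitative screen uses HepG2 cells co-transfected stably with human CAR and CYP2B6-2.2kb reporter. Treatment lasts 24 h with 0.75 uM PK11195 final present; ONE-Glo luminescence is the signal.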

[14] = qHTS assay to identify small molecule antagonists of the estrogen related receptor signaling pathway with the pleiotropic PPARgamma coactivator (PGC) from Tox21 10K library - cell viability counter screen (AID 1224840; active means well fitted cell-killing curve with a large enough effect in the repeat runs, not every such curve was filed as active; further: nearly all actives have a fitted effect of over 40% in size)
In short: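 PGC/ERR cells were seeded at 2,000 cells/well and left 6 hours at 37 C/5% CO2 before pin-tool addition of compounds in DMSO. After 17.5 hours at 37 C, CellTiter-Fluor was added and fluorescence read 30 minutes later.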

[15] = qHTS assay to identify small molecule agonists of the estrogen related receptor (ERR) signaling pathway (AID 1224820)
In short: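 ERR reporter cells (NTP line) plated 2,000/well, incubated 6 h at 37 C/5% CO2, then pinned with compounds in DMSO and held 18 h at 37 C. One-Glo added; luminescence read after 30 min at room temperature.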

[16] = test system: estrogen-related receptor alpha (ERRalpha) with PGC-1alpha coactivator, human; assay: qHTS assay to identify small molecule antagonists of the estrogen related receptor signaling pathway with the pleiotropic PPARgamma coactivator (PGC) (AID 1224821; calls by dose curve;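 further: series mostly up to about 46 µM; lower luminescence signal means antagonism of PGC/ERR signalling; nearly all actives have a fitted effect of over 50% in size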)
In short: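 Cells engineered for PGC/ERR signalling (line from NTP) were plated 6 h at 37 C/5% CO2, then exposed to DMSO-dissolved compound for 18 h at 37 C. Luciferase activity was read by One-Glo luminescence after 30 min at room temperature.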

[17] = qHTS assay to identify small molecule agonists of the estrogen related receptor signaling pathway with the pleiotropic PPARgamma coactivator (PGC) (AID 1224823)
In short: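 PGC/ERR reporter cells were seeded, rested 6 h at 37 C/5% CO2, then exposed to compounds in DMSO by pin transfer for 18 h at 37 C. Luciferase activity was read as luminescence after One-Glo reagent and 30 min at room temperature.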

[18] = qHTS assay to identify small molecule agonists of the estrogen related receptor signaling pathway with the pleiotropic PPARgamma coactivator (PGC) from Tox21 10K library (AID 1224842); further: nearly all actives have a fitted effect of over 15% in size
In short: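 PGC/ERR reporter cells (NTP line) were seeded 2,000 per well, rested 6 h at 37 C/5% CO2, then pin-dosed with compounds in DMSO for 18 h at 37 C; luciferase read by One-Glo luminescence after 30 min at room temperature.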

Measured: Potency

Sequence of Luciferin 4-monooxygenase (Photinus pyralis) (P08659 whole entry, looked up): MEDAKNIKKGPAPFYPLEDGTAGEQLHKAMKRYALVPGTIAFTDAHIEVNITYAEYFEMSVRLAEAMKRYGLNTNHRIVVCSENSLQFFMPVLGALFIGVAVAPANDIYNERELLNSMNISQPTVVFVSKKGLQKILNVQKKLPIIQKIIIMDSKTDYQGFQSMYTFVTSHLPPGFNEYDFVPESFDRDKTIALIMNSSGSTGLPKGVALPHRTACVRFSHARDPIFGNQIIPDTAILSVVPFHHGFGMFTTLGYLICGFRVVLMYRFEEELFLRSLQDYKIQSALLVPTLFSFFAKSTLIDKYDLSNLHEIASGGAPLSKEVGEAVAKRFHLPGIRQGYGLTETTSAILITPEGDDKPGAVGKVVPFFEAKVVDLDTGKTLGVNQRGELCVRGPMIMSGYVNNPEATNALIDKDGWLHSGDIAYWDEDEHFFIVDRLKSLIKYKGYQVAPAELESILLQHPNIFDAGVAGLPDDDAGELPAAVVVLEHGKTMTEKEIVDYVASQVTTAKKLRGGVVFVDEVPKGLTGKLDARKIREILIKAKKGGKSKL
Sequence of Retinoic acid receptor RXR-alpha (Homo sapiens) (P19793 whole entry, looked up): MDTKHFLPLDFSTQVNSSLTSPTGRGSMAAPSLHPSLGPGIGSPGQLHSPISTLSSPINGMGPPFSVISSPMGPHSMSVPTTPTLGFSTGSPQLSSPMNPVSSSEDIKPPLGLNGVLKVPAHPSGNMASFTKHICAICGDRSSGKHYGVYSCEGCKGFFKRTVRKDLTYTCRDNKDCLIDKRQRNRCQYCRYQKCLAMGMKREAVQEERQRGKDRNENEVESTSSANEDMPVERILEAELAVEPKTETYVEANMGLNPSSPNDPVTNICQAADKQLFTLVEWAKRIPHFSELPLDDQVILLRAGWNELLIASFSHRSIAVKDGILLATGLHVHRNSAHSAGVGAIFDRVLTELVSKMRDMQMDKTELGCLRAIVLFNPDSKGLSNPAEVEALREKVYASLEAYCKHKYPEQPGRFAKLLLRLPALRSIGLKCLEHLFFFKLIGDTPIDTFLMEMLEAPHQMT
Sequence of Nuclear receptor subfamily 1 group I member 3 (Homo sapiens) (Q14994 whole entry, looked up): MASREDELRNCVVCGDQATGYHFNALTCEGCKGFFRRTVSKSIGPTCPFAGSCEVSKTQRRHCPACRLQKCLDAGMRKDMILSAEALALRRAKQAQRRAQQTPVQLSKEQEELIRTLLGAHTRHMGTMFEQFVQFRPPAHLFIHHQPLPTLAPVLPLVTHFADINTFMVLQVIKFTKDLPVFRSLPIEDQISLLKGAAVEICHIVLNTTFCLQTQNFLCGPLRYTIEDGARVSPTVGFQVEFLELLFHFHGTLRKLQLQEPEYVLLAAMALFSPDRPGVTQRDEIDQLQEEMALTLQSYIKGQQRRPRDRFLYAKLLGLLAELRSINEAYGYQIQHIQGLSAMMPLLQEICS

N=C(N)c1ccccc1
inactive: [1] | [2] | [3] | [4] | [5] | [6] | [7] | [8] | [9] | [10] | [11] | [12] | [13] | [14]

CC(C)NCC(O)c1ccc(NS(C)(=O)=O)cc1 (stereo not given)
inactive: [1] | [2] | [3] | [4] | [5] | [6] | [7] | [8] | [9] | [10] | [11] | [13] | [14]

NCCc1cnc[nH]1
inactive: [1] | [2] | [3] | [4] | [5] | [6] | [7] | [8] | [10] | [11] | [12]

O=C(CCCN1CCC(O)(c2cccc(C(F)(F)F)c2)CC1)c1ccc(F)cc1
inactive: [1] | [2] | [3] | [4] | [5] | [6] | [15] | [16] | [7] | [17] | [8] | [9] | [10] | [11] | [12] | [13] | [14] | [18]

OC(CCN1CCCCC1)(c1ccccc1)C1CC2C=CC1C2 (stereo not given)
inactive: [1] | [2] | [3] | [4] | [5] | [6] | [7] | [8] | [9] | [10] | [11] | [14]

CCN1CCC[C@H]1CNC(=O)c1cc(S(N)(=O)=O)ccc1OC
inactive: [1] | [2] | [3] | [4] | [5] | [6] | [7] | [8] | [9] | [10] | [11] | [12] | [13] | [14]

N=c1nc(N2CCCCC2)cc(N)n1O
inactive: [1] | [2] | [3] | [4] | [5] | [6] | [7] | [8] | [9] | [10] | [12] | [13] | [14]

NS(=O)(=O)c1cc2c(cc1Cl)NC(C1CC3C=CC1C3)NS2(=O)=O (stereo not given)
inactive: [1] | [2] | [3] | [4] | [5] | [6] | [7] | [8] | [9] | [10] | [12] | [13] | [14]

c1ccc([C@H]2CN3CCSC3=N2)cc1
inactive: [1] | [2] | [3] | [4] | [5] | [6] | [7] | [8] | [9] | [10] | [11] | [14]
